The values that follow come from paper PMC7826789 (International Journal of Molecular Sciences, 2021).

Conditions in all cases: Compound Concentration (nM):1000
Test [1] has as its system PDGFRB.
The subject of test [2] is PDPK1.
Test [3] has as its system T1, PFCDPK1(P.falciparum).
T1 construct: gene CDPK1

The subject of test [4] is T2, PFPK5(P.falciparum).
T2 construct: gene MAL13P1.279

For test [5], the system named is T3, PFTAIRE2.
T3 construct: gene CDK15

Test [6] has as its system T4, PFTK1.
T4 construct: gene CDK14

For test [7], the system named is PHKG1.
For test [8], the system named is PHKG2.
The test system of test [9] is PIK3C2B.
Test [10] deals with PIK3C2G.
Test [11] deals with PIK3CA(C420R).
The test system of test [12] is PIK3CA(E542K).
In test [13] the test system is PIK3CA(E545A).
Test [14] relates to PIK3CA(E545K).
The test system of test [15] is PIK3CA(H1047L).
The subject of test [16] is PIK3CA(H1047Y).
For test [17], the system named is PIK3CA(I800L).
The subject of test [18] is PIK3CA(M1043I).
The test system of test [19] is PIK3CA(Q546K).
Test [20] concerns PIK3CA.
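Also: KINOMEscan scanMAX binding as percent activity remaining versus control; lower means stronger binding.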

On to `C[C@@H](Oc1cc(-n2cnc3ccc(OC4CCN(C)CC4)cc32)sc1C(N)=O)c1ccccc1Cl` [GSK579289A], for which the “Percent Control” value in test [1] was 12%; in test [2], 100%; in [3] it was 74%; in test [4] it was 76%; in test [5], 74%; in test [6], 95%. In addition, the “Percent Control” value was 86% in [7]; 81% in [8]; 32% in test [9]; 78% in test [10]; 60% in test [11]; 80% in [12]. The “Percent Control” value is 67% in [13]; 78% in test [14]; 76% in test [15]; 100% in test [16]; 78% in test [17]; 72% in test [18]. The “Percent Control” value is 100% in [19] and 65% in test [20].
Consider `Cl.c1ccc(Cc2nc3ccc(Nc4ncnc5ccccc45)cc3[nH]2)cc1` [GR269666A], for which the “Percent Control” value in test [1] was 100%; in test [2], 100%; in test [3], 83%; in test [4] it was 100%; in [5] it was 100%; in test [6], 100%. Also, the “Percent Control” value in test [7] is 100%; in [8], 97%; in test [9], 100%; in test [10], 89%; in [11] it was 100%; in test [12], 100%. For the same molecule, the “Percent Control” value in [13] was 100%; in test [14] it was 99%; in test [15] it was 100%; in [16] it was 100%; in test [17], 100%; in test [18] it was 100%. Further, the “Percent Control” value in test [19] and in test [20] was 100% each time.
Take `O=C(Nc1n[nH]c2nc(-c3ccc(O)cc3)c(Br)cc12)C1CC1` [SB-725317]: the “Percent Control” value in [1] is 3.4%; in test [2], 100%; in test [3], 32%; in test [4], 100%; in test [5], 92%; in [6], 84%. For the same molecule, the “Percent Control” value in test [7] is 100%; in test [8], 100%; in test [9] it was 100%; in test [10], 100%; in [11] it was 92%; in test [12], 100%. For the same molecule, the “Percent Control” value in test [13] is 100%; in test [14] it was 100%; in test [15], 100%; in test [16], 93%; in test [17] it was 100%; in test [18], 100%. In addition, the “Percent Control” value in [19] and in test [20] was 100% in each case.
With `COc1cc(C=NNc2ncnc3c2cnn3-c2ccccc2)ccc1O` [GW513184X], the “Percent Control” value is 40% in test [1]; 100% in [2]; 100% in test [3]; 100% in [4]; 100% in test [5]; 91% in test [6]. The “Percent Control” value was 100% in test [7]; 100% in [8]; 71% in test [9]; 100% in test [10]; 78% in [11]; 100% in test [12]. Besides, the “Percent Control” value was 76% in test [13]; 100% in test [14]; 100% in test [15]; 62% in test [16]; 100% in test [17]; 59% in [18]. Besides, the “Percent Control” value in test [19] was 100%; in [20], 78%.
For `NS(=O)(=O)c1ccc(N/N=C2\C(=O)Nc3ccc(Cl)cc32)cc1` [GW280670X], the “Percent Control” value in test [1] is 29%; in test [2], 100%; in [3] it was 81%; in test [4], 100%; in [5], 100%; in [6], 100%. Also, the “Percent Control” value in [7] is 100%; in test [8], 100%; in test [9], 100%; in test [10], 88%; in test [11] it was 100%; in test [12] it was 100%. The “Percent Control” value in [13], in test [14], in test [15], in test [16], in test [17] and in test [18] was 100% each time. The “Percent Control” value in [19] and in test [20] was 100% in each case.
As to `COc1cc(N2CCN(C(C)C)CC2)ccc1Nc1nc(Nc2ccc(F)cc2C(=O)NC[C@@H](O)CO)c2cc[nH]c2n1` [GSK1392956A], the “Percent Control” value in [1] was 100%; in [2], 91%; in [3], 94%; in [4] it was 74%; in test [5], 100%; in test [6], 100%. Also, the “Percent Control” value was 29% in [7]; 39% in [8]; 100% in test [9]; 96% in [10]; 99% in test [11]; 100% in test [12]. The “Percent Control” value in test [13] was 100%; in test [14] it was 95%; in test [15], 100%; in test [16], 83%; in [17], 97%; in test [18], 97%. The “Percent Control” value in test [19] and in test [20] was 100% throughout.
On to `COc1ccc2[nH]c3c4[nH]c5ccc(OC)cc5c4c4c(c3c2c1)C(=O)NC4=O` [GW296115X], for which the “Percent Control” value in test [1] was 0.1%; in [2] it was 25%; in [3], 29%; in test [4], 82%; in test [5], 91%; in test [6], 85%. Further, the “Percent Control” value in test [7] is 12%; in test [8], 52%; in test [9] it was 94%; in test [10] it was 76%; in [11], 90%; in test [12] it was 92%. In addition, the “Percent Control” value in test [13] was 100%; in test [14], 84%; in test [15], 74%; in [16], 89%; in test [17], 93%; in test [18] it was 95%. The “Percent Control” value in test [19] and in test [20] was 91% each time.
Take `CCc1ccc(Oc2nccc(-c3c(-c4ccc(F)cc4)ncn3C3CCNCC3)n2)cc1` [SB-242719]: the “Percent Control” value is 81% in test [1]; 86% in [2]; 66% in test [3]; 87% in test [4]; 93% in test [5]; 86% in test [6]. For the same molecule, the “Percent Control” value in test [7] is 90%; in test [8] it was 72%; in test [9] it was 100%; in test [10], 93%; in [11], 81%; in [12], 98%. Moreover, the “Percent Control” value in [13] was 87%; in test [14], 92%; in [15], 63%; in [16] it was 81%; in test [17], 91%; in [18], 100%. The “Percent Control” value is 90% in [19] and 92% in test [20].
Consider `CCn1c(-c2nonc2N)nc2c(C#CC(C)(C)O)nc(OCCNC)cc21.Cl` [GSK949675], for which the “Percent Control” value is 100% in [1]; 79% in [2]; 100% in [3]; 100% in test [4]; 100% in [5]; 100% in [6]. The “Percent Control” value in test [7] is 100%; in [8], 100%; in test [9] it was 82%; in [10], 100%; in [11], 100%; in test [12], 100%. Moreover, the “Percent Control” value in test [13] was 88%; in test [14], 100%; in test [15], 100%; in test [16], 77%; in test [17], 100%; in test [18] it was 100%. For the same molecule, the results for the “Percent Control” value in test [19] and in test [20] were 100% and 75%, respectively.
Consider `CC1=C(C(=O)Nc2ccc3[nH]ncc3c2)C(c2ccc3ccccc3c2)CC(=O)N1` (centres unmarked) [GSK270822A], for which the “Percent Control” value in test [1] was 74%; in test [2], 100%; in test [3], 66%; in test [4], 70%; in [5], 60%; in test [6], 64%. Moreover, the “Percent Control” value in test [7] is 100%; in test [8], 100%; in test [9], 92%; in test [10] it was 79%; in test [11], 90%; in test [12], 83%. Besides, the “Percent Control” value in test [13] is 91%; in test [14] it was 88%; in test [15], 97%; in test [16] it was 89%; in [17], 93%; in [18] it was 74%. Moreover, the results for the “Percent Control” value in [19] and in test [20] were 86% and 90%, respectively.
